CHX counter: Cycloheximide Counterscreen for Small Molecule Inhibitors of Shiga Toxin. cell reporter, cycloheximide protein synthesis inhibition counterscreen. max response, %. hit rate 12% among 300,000. AID 2314, 2010; in the data active = max response mostly above about 13%, no sharp cut-off; inactive = mostly below about 14%; also: read at 38.3 µM for the half of the compounds with a filed dose
Pf growth 96h: Primary qHTS for delayed death inhibitors of the malarial parasite plastid, 96 hour incubation. P. falciparum luciferase reporter growth, 96 h. AID 504834, 2011. hit rate 6.9% among 320,000. Potency, µM (highest dose often 28.7 µM), actives largely listed as inhibitors
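Delayed-death screen, second-generation endpoint: infected erythrocytes, 2% hematocrit, 0.05% parasitemia final; 96 hours at 37 C, 5% CO2; luciferase detection reagent; luminescence decrease equals reduced growth.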
Pf growth 48h: Primary qHTS for delayed death inhibitors of the malarial parasite plastid, 48 hour incubation. P. falciparum luciferase growth in erythrocytes, 48 h. Potency, µM (highest dose often 28.7 µM), actives largely listed as inhibitors. hit rate 5.9% among 310,000
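Firefly luciferase activity from engineered P. falciparum reports growth; inhibitors lower the luminescent signal. Cultures contained 2% hematocrit erythrocytes at 0.1% final parasitemia.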
SARS PLpro yeast: qHTS of Yeast-based Assay for SARS-CoV PLP | S. cerevisiae expressing SARS-CoV PLpro, growth rescue | hit rate 0.19% among 330,000 | Potency, µM (titrated, usually from 32.9 µM), most hits filed as activators; calls by dose curve; also: nearly all actives have a fitted effect of over 55% in size
Shiga toxin inh: A qHTS for Small Molecule Inhibitors of Shiga Toxin | hit rate 9.2% among 290,000 | inhibition, % at 38.7 µM | Vero cells, Shiga toxin protein synthesis inhibition reporter | AID 2315, 2010; in the data active = inhibition mostly above about 28%, no sharp cut-off; inactive = mostly below about 43%
AMA1 RON2 block: qHTS for Inhibitors of AMA1-RON; Towards Development of Antimalarial Drug Lead: Primary Screen | Plasmodium falciparum AMA1 (3D7) - RON2 peptide interaction | AlphaScreen AMA1-biotinylated RON2 peptide binding | Potency, µM (titrated, usually from 58.2 µM), actives largely listed as inhibitors | hit rate 0.2% among 360,000; also: nearly all actives have a fitted effect of over 45% in size
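AMA1 (3D7) with his tag at 25 nM final met compounds first, then biotinylated RON2 peptide at 25 nM; detection used donor plus acceptor beads, 10 µg/mL apiece, read by AlphaScreen after 30 min at room temperature.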
A number is an active result; - = inactive; ? = inconclusive; . = no result given; ! = not confirmed by another sample; [ ] = another dose, or the depositor's remark. Only some compounds are listed: those with a hit (about 19% of all), similar ones and a draw of the others. Unless noted, calls follow the shape of the dose curve; as a rule, active = well fitted curve in the direction sought with a large enough effect; inconclusive = small, poorly fitted or top-dose-only effect, or another doubt; inactive = no such curve, though single readings can be large; an effect the other way counts as inactive or inconclusive.

SMILES	CHX counter	Pf growth 96h	Pf growth 48h	SARS PLpro yeast	Shiga toxin inh	AMA1 RON2 block
O=C1CCN(CCc2ccccc2)CCN1[C@H](CSc1ccccc1)c1ccccc1	14.6	?	?	-	-	?
COc1cccc(N2CCN(C(=O)c3cc(-c4ccc(F)cc4)[nH]c3C)CC2)c1	-	-	?	-	-	-
Cc1ccc(S(=O)(=O)C(NC(=O)c2ccccc2)=C(Cl)Cl)cc1	.	.	.	.	.	-
O=C(c1ccc(F)cc1)c1cnc(Nc2ccccc2)s1	23	-	-	-	75	-
O=C(CCN1C(=O)C2C3C=CC(C3)C2C1=O)NCCc1ccccc1Cl (stereo unspecified)	14.1	-	-	?	28.0	-
CCc1ccccc1NC(=S)N(CCOC)C(C)c1ccco1 (stereo unspecified)	-	-	?	-	-	-
C[C@H](CO)N1C[C@H](C)[C@@H](CN(C)Cc2ccc(Oc3ccccc3)cc2)Oc2cc(Br)ccc2S1(=O)=O	.	.	.	.	.	-
COc1ccc(C2=NN(C(=O)CSc3nc(=O)n4cc(C)ccc4n3)C(c3ccc(C)cc3)C2)cc1 (stereo unspecified)	.	8.28µM	?	-	.	-
CCOc1ccccc1-c1cc(C(=O)Nc2ccc(C(=O)O)cc2)c2ccccc2n1	-	10µM	?	-	-	-
O=C(Nc1ccc2nc(-c3cccnc3)[nH]c2c1)c1ccco1	-	?	-	-	-	-
O=C(COc1ccc(Br)cc1)N1CCN(S(=O)(=O)/C=C/c2ccccc2)CC1	-	11.7µM	?	-	-	-
CCOC(=O)CN(C(=O)CSc1nnc(CNc2ccc(F)cc2)n1C)c1ccccc1	-	.	?	-	-	-
Cc1ccccc1NC(=O)/C=C/c1cccs1	28	-	-	-	70	-
COc1cccc(C2NC(=O)NC(C)=C2C(=O)Nc2ccc(C)cc2)c1 (stereo unspecified)	-	-	?	-	-	-
CC(C)(C)CC(=O)Nc1nnc(C(F)(F)F)s1	-	-	-	-	-	-
COc1ccc(-c2csc(NC(=O)c3ccc(C(C)(C)C)cc3)c2C(=O)O)cc1	.	.	.	.	.	-
CCN(C(=O)CSc1nc2n[nH]c(C)c2c(=N)n1-c1ccc(Cl)c(C)c1)c1cccc(C)c1	-	-	?	-	-	-
CCCN1C(=O)c2ccc(C(=O)Nc3ccccc3C(=O)O)cc2C1=O	16	-	-[0.00184 µM]	-	-	-
O=C(c1ccco1)N1CCN(Cc2cn[nH]c2-c2ccc(F)cc2F)CC1	-	-	-	-	-	-
C=CCn1c(C)csc1=Nc1ccc(C(=O)O)cc1	-	-	-	-	-	-
CCOc1cc(C2NC(=O)NC(c3ccccc3)=C2C(=O)c2ccccc2)c(Br)cc1OCC(=O)O (stereo unspecified)	-	?	-	-	-	-
CC(=NCCCN(C)C)C1=C(O)c2ccccc2C1=O	-	-	-	-	-	-
O=C(Nc1ccc(Br)cc1C(=O)O)c1ccc2c(c1)C(=O)N(Cc1ccccc1)C2=O	34	?	-	-	36	-
CN1CCN(C(=S)NC(=O)c2ccc(Br)cc2)CC1	13	?	-	-	36	-
Cc1ccc([N+](=O)[O-])c(OCCN2CCNCC2)c1	-	2.3µM	-	-	-	?
SMILES	CHX counter	Pf growth 96h	Pf growth 48h	SARS PLpro yeast	Shiga toxin inh	AMA1 RON2 block
N=c1c(S(=O)(=O)c2ccc(Br)cc2)cc2c(=O)n3ccccc3nc2n1C1CCCCC1	-	3.7µM	8.28µM	-	-	-
c1ccc(-c2ccccc2OCCN2CCCC2)cc1	-	13.1µM	-	-	-	-
O=C1CC[C@@H](C(=O)O)N1	.	13µM!	?	.	.	-
Cc1ccc(NC2CCCN(C(=O)CSc3ccncc3)C2)cc1C (stereo unspecified)	-	13µM	-	-	-	-
CCc1ccc(Nc2nnc(SCC(=O)Nc3ccc(C(=O)O)cc3)s2)cc1	-	-	4.7µM	-	-	-
CC(=O)Nc1ccc(-c2csc(Nc3ncccn3)n2)cc1	32.9	-	-	-	80.9	-
Cc1ccc(C(=O)N/N=C/c2cccc(OC(=O)/C=C/c3ccco3)c2)cn1	33.4	?	-	-	85.6	-
Cc1nc(Cl)sc1C(=O)Nc1ccc(C(C)(C)C)cc1	50	-	-	-	91	-
CC(C)c1cccc(C(C)C)c1NC(=O)CNCc1ccccc1F	-	-	-	-	-	?
COC(=O)c1ccc(C(c2c(C)n(C)n(-c3ccccc3)c2=O)c2c(C)n(C)n(-c3ccccc3)c2=O)cc1	-	6.6µM	?	-	.	-
CC(=O)c1ccc(OCc2cc(C(=O)NCCc3ccc(Cl)cc3)no2)cc1	19.1	-	-	-	47.8	-
O=S1(=O)CCN2C=C(Cl)C=C(Cl)C2=N1	-	-	-	-	-	-
Nc1c(C(=O)NCC2CCCO2)c2nc3ccccc3nc2n1Cc1ccco1 (stereo unspecified)	-	-	9.3µM	-	-	-
CCC(C)(C)n1nnnc1C(c1cc2cc(C)cc(C)c2[nH]c1=O)N1CCCC1 (stereo unspecified)	-	?	5.86µM	-	-	-
CCOC(=O)N1CCC(NC(=O)c2sc(-n3cccc3)nc2C)CC1	-	-	-	-	-	-
c1ccc(-c2nc(N3CCOCC3)c3ccccc3n2)nc1	-	?	7.4µM	-	-	-
CCOc1ccc(C(=O)NCC(=O)OCc2c(F)cccc2Cl)cc1	-	-	-	-	-	-
COc1ccc(/C=N/NC(=O)c2cccs2)c2ccccc12	.	.	.	.	.	-
COc1ccccc1NC(=O)C1CCCN(S(=O)(=O)c2c(C)noc2C)C1 (stereo unspecified)	-	-	-	-	-	-
CCCCNC(=O)C1(C)CCC(=O)N1CCOC (stereo unspecified)	.	.	.	.	.	-
COc1ccccc1N1CCN(Cc2cc(Br)c(O)c3ncccc23)CC1	-	?	.	?	-	-
COCCN=C1Sc2nc3ccc(C)cc3cc2CN1Cc1cccs1	12	?	-	-	36	-
COc1ccc(C(=O)COC(=O)c2cc(S(=O)(=O)N3CCCCC3)ccc2N2CCOCC2)c(OC)c1	.	9.28µM	9.28µM	-	.	-
COc1cc(NC(=O)c2c(OC)cccc2OC)ccc1NC(=O)c1cc2ccccc2o1	22	-	-	-	.	-
COc1ccc(NC(=O)c2cc(-c3ccc4c(c3)OCO4)on2)cc1OC	-	?	-	-	-	-
SMILES	CHX counter	Pf growth 96h	Pf growth 48h	SARS PLpro yeast	Shiga toxin inh	AMA1 RON2 block
CCC(C)c1ccc(N(C(=O)c2ccco2)C(C(=O)NC2CCCC2)c2cccnc2)cc1 (stereo unspecified)	39	-	1.9µM	-	94	-
C/C1=C2/[N-]C(C(CC(N)=O)[C@@]2(C)CCC(=O)NCC(C)OP(=O)([O-])O[C@H]2[C@@H](O)[C@@H](n3cnc4cc(C)c(C)cc43)O[C@@H]2CO)[C@]2(C)N=C(/C(C)=C3N=C(/C=C4N=C1C(CCC(N)=O)C\4(C)C)[C@@H](CCC(N)=O)[C@]\3(C)CC(N)=O)[C@@H](CCC(N)=O)[C@]2(C)CC(N)=O.CC(=O)O.[Co] (stereo partly specified)	.	0.675µM	0.849µM	.	.	.
COc1ccc(N2CCN(C(=O)c3cc4c(s3)-c3ccccc3S(=O)(=O)C4)CC2)cc1	-	?	-	-	-	-
Cc1ccc(NC(=O)c2ccc(-n3cccn3)c([N+](=O)[O-])c2)cc1C	34	?	-	-	45	-
Fc1ccc2c(c1)/C(=N/Nc1ccccn1)CCS2	29.7	-	?	-	57.8	-
CCCCn1c(N)c(N(CC(C)C)C(=O)CCNC(=O)c2ccc(Br)cc2)c(=O)[nH]c1=O	.	?	-	-	.	-

From PubChem
